About 83,000 compounds went through this panel and 20% of them were active in at least one assay; those are over-represented in the sample as a whole.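 Compound tested at a single concentration for 48 hours in 96-well plates; a percent growth value below 10 was scored as active.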 Activity calls are given as the source filed them.
Experiments:
Experiment in all cases: NCI-60 one-dose screen, 48 h (100 = growth as untreated, 0 = no growth, -100 = all killed)
Settings in all cases: 10 µM unless noted
[1] = tested on: DU-145 prostate
[2] = tested on: K-562 leukemia
[3] = tested on: MALME-3M melanoma
[4] = tested on: MDA-MB-231 breast
[5] = tested on: RXF 393 renal
[6] = tested on: SF-268 CNS
[7] = tested on: SF-295 CNS
[8] = tested on: SF-539 CNS
[9] = tested on: UACC-257 melanoma
[10] = tested on: M14 melanoma

Measured: growth

Nc1nc(Nc2ccccc2SSc2ccccc2Nc2nc(N)nc(C(Cl)(Cl)Cl)n2)nc(C(Cl)(Cl)Cl)n1
inactive: [1] 82.3% | [2] 52.8% | [3] 75% | [4] 44.1% | [5] 67.2% | [6] 50.5% | [7] 27.4% | [8] 84.3% | [9] 100% | [10] 67%

O=C1NC(=O)/C(=C/c2ccc(Cl)cc2Cl)N1
inactive: [1] 117% | [2] 104% | [3] 100% | [4] 110% | [5] 120% | [6] 103% | [7] 114% | [8] 103% | [9] 108% | [10] 121%

CC[n+]1c(/C=C/c2ccc(N3CCCC3)cc2)cccc1/C=C/c1ccc(N2CCCC2)cc1
active: [1] -97.4% | [2] 8.88% | [3] -82.2% | [4] -80.6% | [5] -93.7% | [6] -90.3% | [7] -76.9% | [8] -87.2% | [9] -92.5% | [10] -65.3%

C(#Cc1ccccc1C#Cc1ccccn1)c1ccc(OCCCCCCOc2ccc(C#Cc3ccccc3C#Cc3ccccn3)cc2)cc1
active: [7] -3.2%
inactive: [1] 76.2% | [2] 31.6% | [3] 99.6% | [4] 35.3% | [5] 45.6% | [6] 88.9% | [8] 25.4% | [9] 34.2% | [10] 23.4%

c1ccc2c(-c3nc4ccccc4[nH]3)cccc2c1
active: [10] 3.75%
inactive: [1] 33.6% | [2] 14.5% | [3] 38.1% | [4] 41.4% | [5] 31% | [6] 61.4% | [7] 61.4% | [8] 37.1% | [9] 35.7%

COc1cc(C2CC(C3C(=O)N(C)C(=O)N(C)C3=O)=NN2c2cc(Cl)cc(Cl)c2)cc(OC)c1OC (stereo not given)
inactive: [1] 107% | [2] 88.4% | [3] 89.1% | [4] 103% | [5] 99.3% | [6] 103% | [7] 84.4% | [8] 96% | [9] 74.2% | [10] 89.3%

CN1CCN(c2nc3scc(-c4ccccc4)c3c(=O)[nH]2)CC1
inactive: [1] 103% | [2] 95.9% | [3] 86.4% | [4] 92% | [5] 96.5% | [6] 96.7% | [7] 96.6% | [8] 93.7% | [9] 108% | [10] 97.6%

CCSc1nc(-c2ccco2)n2nc(-c3ccco3)cc2n1
inactive: [1] 118% | [2] 116% | [3] 116% | [4] 88.1% | [5] 101% | [6] 113% | [7] 101% | [8] 100% | [9] 102% | [10] 121%

C#C[C@]1(O)CCC2C3CCc4cc(O)ccc4C3CC[C@@]21C (stereo not given in full)
inactive: [1] 60.8% | [2] 12.7% | [3] 43% | [4] 66.7% | [5] 51.5% | [6] 47.7% | [7] 22.6% | [8] 21% | [9] 75.2% | [10] 20.4%

O=C(CNC(=O)c1cccc2ccccc12)Nc1ccccc1Oc1ccc(O)cc1
active: [2] 9.54% [5 µM] | [5] -2.89% [5 µM] | [7] 6.5% [5 µM] | [8] -11% [5 µM] | [10] 9.58% [5 µM]
inactive: [1] 19.5% [5 µM] | [3] 57.9% [5 µM] | [4] 47.7% [5 µM] | [6] 51.7% [5 µM] | [9] 76.7% [5 µM]

C/C(=C\CCc1ccoc1)CC/C=C(\C)CCCN1CCOCC1
inactive: [1] 73.9% | [2] 20.6% | [3] 55.8% | [4] 43.7% | [5] 50.1% | [6] 72.6% | [7] 67.8% | [8] 78.2% | [9] 53.4% | [10] 62.6%

Nc1nc(NC2CC2)c2ncn(C3C=CC(CO)C3)c2n1 (stereo not given)
inactive: [1] 126% | [2] 84.2% | [3] 105% | [4] 98.5% | [6] 126% | [7] 106% | [8] 118% | [9] 100% | [10] 116%
active: [5] -4.67%

Cc1sc2nc(NCc3ccccc3)[nH]c(=O)c2c1C
inactive: [1] 73.4% | [2] 12.9% | [3] 75.7% | [4] 59.8% | [5] 69% | [6] 74.2% | [7] 52.4% | [8] 65.5% | [9] 73% | [10] 27.8%

NS(=O)(=O)c1ccc(-n2ncc3c(NC4CCCCC4)ncnc32)cc1
inactive: [1] 100% | [2] 54.4% | [3] 108% | [4] 85.9% | [5] 13.4% | [6] 116% | [7] 48.9% | [8] 90.9% | [9] 79.6% | [10] 98.2%

COc1ccc(-c2cc(-c3nnc(SCC(=O)Nc4ccc(C(C)=O)cc4)n3-c3ccccc3)c3ccccc3n2)cc1OC
inactive: [1] 110% | [2] 110% | [3] 97.2% | [4] 105% | [5] 115% | [6] 89.9% | [7] 98.7% | [8] 97.4% | [9] 87.1% | [10] 93.7%

CCCCCCC(CC#N)(CCC)CCCC (stereo not given)
inactive: [1] 121% | [2] 106% | [3] 100% | [4] 106% | [5] 106% | [6] 115% | [7] 39.5% | [8] 85.3% | [9] 104% | [10] 110%

C[C@@H]1[C@H]2[C@H](C=C3[C@@H]4CC[C@H]5Cc6nc7c(nc6C[C@]5(C)[C@H]4C[C@@H](O)[C@@]32C)C[C@@H]2CC[C@H]3C4=C[C@@H]5O[C@@]6(CC[C@](C)(CO)O6)[C@@H](C)[C@@]5(O)[C@@]4(C)[C@H](O)C[C@@H]3[C@@]2(C)C7)O[C@]12CCC(C)(C)O2
active: [2] -7.07% | [4] -0.32% | [5] -44.4% | [7] -63.4% | [8] 3.28% | [10] 8.26%
inactive: [1] 45.2% | [3] 38.8% | [6] 31.2% | [9] 26.6%

C[C@H]1c2cccc(O)c2C(O)=C2C(=O)[C@]3(O)C(O)=C(C(N)=O)C(=O)[C@@H](N(C)C)[C@@H]3[C@@H](O)[C@@H]21
inactive: [1] 47.7% | [2] 37.9% | [3] 27.8% | [4] 74.6% | [5] 58.3% | [6] 28.2% | [7] 19.2% | [8] 25.6% | [9] 57.7% | [10] 32.1%

O=C(Nc1ccccc1)c1cc(-n2cnc([N+](=O)[O-])c2)cc(-n2cnc([N+](=O)[O-])c2)n1
inactive: [1] 110% | [2] 86.5% | [3] 94.4% | [4] 88.6% | [6] 119% | [7] 130% | [8] 102% | [9] 89.3% | [10] 94.6%
active: [5] -14.6%

O=C(O)CCC(=O)OC[C@@H](NC(=O)C(Cl)Cl)[C@H](O)c1ccc([N+](=O)[O-])cc1
inactive: [1] 110% | [2] 98.6% | [3] 96% | [4] 103% | [5] 104% | [6] 109% | [7] 101% | [8] 100% | [9] 104% | [10] 98%

COc1ccccc1NC(=O)c1sc2nc3c(cc2c1N)C(=O)CCC3
inactive: [1] 86.6% | [2] 41.5% | [3] 58.2% | [4] 57.5% | [5] 77% | [6] 102% | [7] 25.7% | [8] 66.2% | [9] 58.5% | [10] 47.1%

C/C=C(/C(=C/C)c1ccc(O)cc1)c1ccc(O)cc1
active: [5] 8.39% | [8] -3.67%
inactive: [1] 28.2% | [2] 22.8% | [3] 23.1% | [4] 49.1% | [6] 45.6% | [7] 12% | [9] 53.9% | [10] 15.4%

COc1ccc2cc(C3=CC(=O)CCC3)ccc2c1
inactive: [1] 103% | [2] 105% | [3] 114% | [4] 99.6% | [5] 99.4% | [6] 103% | [7] 110% | [8] 95.7% | [9] 96.6% | [10] 104%

CCc1nn2c(-c3ccc(Cl)cc3C)c(-c3cc(OC)c(OC)c(OC)c3)nc2s1
inactive: [1] 91.7% | [2] 78.4% | [3] 68% | [4] 73.8% | [5] 85.2% | [6] 93.4% | [7] 95.3% | [8] 92.6% | [9] 103% | [10] 76.7%

N/C(=N\C(N)=N\c1nc2ccccc2s1)c1ccnc(Cl)c1
active: [2] 8.95% | [5] -6.26% | [8] 7.12%
inactive: [1] 26.9% | [3] 64.9% | [4] 49.7% | [6] 61.5% | [7] 17.6% | [9] 74.4% | [10] 27.9%

COc1ccc2c(c1)sc1nc(-c3ccc(N(C)C)cc3)cn12
inactive: [1] 103% | [2] 80% | [3] 112% | [4] 122% | [5] 114% | [6] 93.1% | [7] 98.7% | [8] 99.4% | [9] 95.8% | [10] 103%
